Legend:
Test in all cases: DAPPL (digital affinity profiling via proximity ligation, sequencing); 10 mM Tris-HCl pH 7.5, 50 mM NaCl, 1 mM DTT, 4% glycerol, room temperature, 30 min; GST-TFs on glutathione beads, 16-mer random dsDNA library, 0.1% formaldehyde crosslink after washing; high values mean tight binding
FLI1 = target: T1, FLI1 (Homo sapiens, UniProt Q01543 1-452); settings: protein: recombinant; tags: N-terminal GST; dsDNA, one strand shown
T1 sequence: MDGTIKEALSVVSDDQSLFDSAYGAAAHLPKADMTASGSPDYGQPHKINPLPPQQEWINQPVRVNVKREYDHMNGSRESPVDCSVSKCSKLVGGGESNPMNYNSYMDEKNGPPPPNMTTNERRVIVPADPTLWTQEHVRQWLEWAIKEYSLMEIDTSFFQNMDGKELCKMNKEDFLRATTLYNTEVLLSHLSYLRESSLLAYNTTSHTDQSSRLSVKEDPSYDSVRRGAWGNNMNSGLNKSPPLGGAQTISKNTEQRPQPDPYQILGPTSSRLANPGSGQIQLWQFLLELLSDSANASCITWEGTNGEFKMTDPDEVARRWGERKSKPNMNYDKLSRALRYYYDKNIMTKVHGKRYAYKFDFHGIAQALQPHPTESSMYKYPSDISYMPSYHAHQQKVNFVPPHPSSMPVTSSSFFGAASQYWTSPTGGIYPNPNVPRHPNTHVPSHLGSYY
In short: (§1)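 A tag-only sample was pooled with DNA-barcoded human transcription factors that had been expressed in yeast as GST fusions and captured on glutathione beads. The pools were incubated for 30 min at room temperature with 200 nmole of a random double-stranded 16-mer DNA library in Tris/NaCl/DTT/glycerol buffer, then washed, crosslinked with 0.1% formaldehyde, proximity-ligated (BsaI/T4 ligase, 1 h, 37 °C), PCR-amplified and sequenced on an Illumina NextSeq500. Binding signal is each hexamer's read frequency for a factor divided by its frequency for the tag-only sample.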

ELK1 = target: T2, ELK1 (Homo sapiens, UniProt P19419 1-428); settings: protein: recombinant; tags: N-terminal GST; dsDNA, one strand shown
T2 sequence: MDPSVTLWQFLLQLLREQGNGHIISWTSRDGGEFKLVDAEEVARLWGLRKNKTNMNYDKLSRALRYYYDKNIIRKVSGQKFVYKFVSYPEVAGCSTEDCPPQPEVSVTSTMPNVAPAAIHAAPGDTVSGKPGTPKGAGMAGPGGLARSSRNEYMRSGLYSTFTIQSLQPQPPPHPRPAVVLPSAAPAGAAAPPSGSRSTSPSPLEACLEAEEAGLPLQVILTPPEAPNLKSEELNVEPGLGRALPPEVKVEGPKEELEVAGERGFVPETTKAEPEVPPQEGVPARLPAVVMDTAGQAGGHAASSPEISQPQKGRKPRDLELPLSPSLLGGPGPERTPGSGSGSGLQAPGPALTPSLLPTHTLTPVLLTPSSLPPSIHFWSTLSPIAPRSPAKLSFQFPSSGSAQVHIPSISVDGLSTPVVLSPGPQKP
In short: as §1

GABPA = target: T3, GABPA (Homo sapiens, UniProt Q06546 1-454); settings: protein: recombinant; tags: N-terminal GST; dsDNA, one strand shown
T3 sequence: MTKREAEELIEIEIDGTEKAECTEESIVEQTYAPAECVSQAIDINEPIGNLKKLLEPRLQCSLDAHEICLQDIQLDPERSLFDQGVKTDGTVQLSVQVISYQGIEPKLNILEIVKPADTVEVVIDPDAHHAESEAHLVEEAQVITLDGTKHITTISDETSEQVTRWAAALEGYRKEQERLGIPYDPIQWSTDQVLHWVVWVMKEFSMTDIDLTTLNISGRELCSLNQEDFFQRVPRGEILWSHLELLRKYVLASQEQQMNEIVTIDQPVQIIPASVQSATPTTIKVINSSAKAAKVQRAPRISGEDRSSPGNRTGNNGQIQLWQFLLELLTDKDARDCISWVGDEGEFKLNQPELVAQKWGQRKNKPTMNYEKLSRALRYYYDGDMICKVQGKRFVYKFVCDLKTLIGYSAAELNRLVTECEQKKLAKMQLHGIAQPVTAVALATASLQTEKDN
In short: as §1

ERG = target: T4, ERG (Homo sapiens, UniProt P11308 1-479); settings: protein: recombinant; tags: N-terminal GST; dsDNA, one strand shown
T4 sequence: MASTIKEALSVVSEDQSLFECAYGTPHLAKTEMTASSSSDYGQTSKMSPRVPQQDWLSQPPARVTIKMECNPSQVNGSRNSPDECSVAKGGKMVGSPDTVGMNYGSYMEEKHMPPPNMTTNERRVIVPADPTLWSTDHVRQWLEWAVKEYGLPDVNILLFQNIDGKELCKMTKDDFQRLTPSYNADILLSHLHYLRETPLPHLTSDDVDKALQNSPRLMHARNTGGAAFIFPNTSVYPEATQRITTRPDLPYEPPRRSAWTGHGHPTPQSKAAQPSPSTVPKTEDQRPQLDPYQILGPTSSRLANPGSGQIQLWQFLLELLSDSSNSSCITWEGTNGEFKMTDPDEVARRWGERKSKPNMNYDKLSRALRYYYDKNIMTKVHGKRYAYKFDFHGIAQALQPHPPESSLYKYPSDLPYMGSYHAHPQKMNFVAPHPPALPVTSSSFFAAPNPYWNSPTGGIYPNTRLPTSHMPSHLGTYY
In short: as §1

ELF1 = ELF1 (Homo sapiens, UniProt P32519 1-619); settings: protein: recombinant; tags: N-terminal GST; dsDNA, one strand shown
Chain of ELF1 (P32519 whole entry): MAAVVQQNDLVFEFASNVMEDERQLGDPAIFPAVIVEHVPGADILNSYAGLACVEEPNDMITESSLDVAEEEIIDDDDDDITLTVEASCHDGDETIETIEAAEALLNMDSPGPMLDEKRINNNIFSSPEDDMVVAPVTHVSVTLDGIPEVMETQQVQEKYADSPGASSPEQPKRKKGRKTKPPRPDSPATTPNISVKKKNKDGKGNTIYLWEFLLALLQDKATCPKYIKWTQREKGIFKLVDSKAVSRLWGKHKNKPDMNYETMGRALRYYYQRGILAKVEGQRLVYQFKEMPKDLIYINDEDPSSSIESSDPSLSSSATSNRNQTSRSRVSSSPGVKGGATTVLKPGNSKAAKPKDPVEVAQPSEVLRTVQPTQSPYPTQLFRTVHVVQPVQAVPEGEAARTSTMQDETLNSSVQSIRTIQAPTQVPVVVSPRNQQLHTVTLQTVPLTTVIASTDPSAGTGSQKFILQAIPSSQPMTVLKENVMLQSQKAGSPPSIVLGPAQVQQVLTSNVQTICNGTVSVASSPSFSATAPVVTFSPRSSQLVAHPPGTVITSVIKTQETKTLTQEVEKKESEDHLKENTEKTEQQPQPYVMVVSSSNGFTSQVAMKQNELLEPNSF
In short: as §1

EHF = target: T5, EHF (Homo sapiens, UniProt Q9NZC4 1-300); settings: protein: recombinant; tags: N-terminal GST; dsDNA, one strand shown
T5 sequence: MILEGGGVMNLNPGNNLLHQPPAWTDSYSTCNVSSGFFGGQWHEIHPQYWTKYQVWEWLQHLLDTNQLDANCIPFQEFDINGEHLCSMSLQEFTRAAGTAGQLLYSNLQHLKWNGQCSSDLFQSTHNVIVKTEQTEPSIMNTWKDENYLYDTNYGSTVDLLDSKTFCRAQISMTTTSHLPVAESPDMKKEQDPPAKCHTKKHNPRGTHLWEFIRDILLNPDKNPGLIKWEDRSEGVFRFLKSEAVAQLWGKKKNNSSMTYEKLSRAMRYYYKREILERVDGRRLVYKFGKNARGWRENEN
In short: as §1

SPI1 = SPI1 (Homo sapiens, UniProt P17947 1-270); settings: protein: recombinant; tags: N-terminal GST; dsDNA, one strand shown
In short: as §1

ELK3 = target: T6, ELK3 (Homo sapiens, UniProt P41970 1-407); settings: protein: recombinant; tags: N-terminal GST; dsDNA, one strand shown
T6 sequence: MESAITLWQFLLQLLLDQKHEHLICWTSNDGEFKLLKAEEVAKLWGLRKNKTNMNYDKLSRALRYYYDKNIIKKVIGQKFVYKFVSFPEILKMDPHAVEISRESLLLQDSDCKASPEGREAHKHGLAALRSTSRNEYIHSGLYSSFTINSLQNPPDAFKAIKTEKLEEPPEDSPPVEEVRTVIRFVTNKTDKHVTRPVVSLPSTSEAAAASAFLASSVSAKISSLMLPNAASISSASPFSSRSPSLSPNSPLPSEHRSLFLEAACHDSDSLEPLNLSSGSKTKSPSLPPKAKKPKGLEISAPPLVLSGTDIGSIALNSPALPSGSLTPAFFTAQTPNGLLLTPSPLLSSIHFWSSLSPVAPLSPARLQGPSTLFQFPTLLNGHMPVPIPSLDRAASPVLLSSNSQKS
In short: as §1

FEV = target: T7, FEV (Homo sapiens, UniProt Q99581 1-238); settings: protein: recombinant; tags: N-terminal GST; dsDNA, one strand shown
T7 sequence: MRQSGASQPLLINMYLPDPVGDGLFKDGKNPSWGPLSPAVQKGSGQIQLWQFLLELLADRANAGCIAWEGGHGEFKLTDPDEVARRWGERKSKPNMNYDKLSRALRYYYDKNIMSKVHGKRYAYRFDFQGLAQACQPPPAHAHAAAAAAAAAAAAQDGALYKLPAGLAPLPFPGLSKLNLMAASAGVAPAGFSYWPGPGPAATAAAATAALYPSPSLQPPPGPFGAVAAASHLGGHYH
In short: as §1

ETV5 = ETV5 (Homo sapiens, UniProt P41161 1-510); settings: protein: recombinant; tags: N-terminal GST; dsDNA, one strand shown
Chain of ETV5 (P41161 whole entry): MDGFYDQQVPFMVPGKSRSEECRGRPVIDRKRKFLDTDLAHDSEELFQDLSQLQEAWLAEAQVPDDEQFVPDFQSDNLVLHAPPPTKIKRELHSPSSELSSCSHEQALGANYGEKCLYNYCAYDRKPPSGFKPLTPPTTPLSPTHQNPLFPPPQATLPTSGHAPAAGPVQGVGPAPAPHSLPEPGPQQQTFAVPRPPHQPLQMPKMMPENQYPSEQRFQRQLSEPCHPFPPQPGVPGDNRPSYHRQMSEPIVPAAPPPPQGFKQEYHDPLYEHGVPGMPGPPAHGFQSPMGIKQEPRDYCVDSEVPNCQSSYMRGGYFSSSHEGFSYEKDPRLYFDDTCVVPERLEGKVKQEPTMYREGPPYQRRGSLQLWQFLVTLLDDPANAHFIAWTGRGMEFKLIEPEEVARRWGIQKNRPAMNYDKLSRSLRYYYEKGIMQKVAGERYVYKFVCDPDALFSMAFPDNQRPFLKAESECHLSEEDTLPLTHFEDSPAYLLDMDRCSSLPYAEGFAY
In short: as §1

HSF1 = HSF1 (Homo sapiens, UniProt Q00613 1-529); settings: protein: recombinant; tags: N-terminal GST; chain copies: 3; dsDNA, one strand shown
Chain of HSF1 (Q00613 whole entry): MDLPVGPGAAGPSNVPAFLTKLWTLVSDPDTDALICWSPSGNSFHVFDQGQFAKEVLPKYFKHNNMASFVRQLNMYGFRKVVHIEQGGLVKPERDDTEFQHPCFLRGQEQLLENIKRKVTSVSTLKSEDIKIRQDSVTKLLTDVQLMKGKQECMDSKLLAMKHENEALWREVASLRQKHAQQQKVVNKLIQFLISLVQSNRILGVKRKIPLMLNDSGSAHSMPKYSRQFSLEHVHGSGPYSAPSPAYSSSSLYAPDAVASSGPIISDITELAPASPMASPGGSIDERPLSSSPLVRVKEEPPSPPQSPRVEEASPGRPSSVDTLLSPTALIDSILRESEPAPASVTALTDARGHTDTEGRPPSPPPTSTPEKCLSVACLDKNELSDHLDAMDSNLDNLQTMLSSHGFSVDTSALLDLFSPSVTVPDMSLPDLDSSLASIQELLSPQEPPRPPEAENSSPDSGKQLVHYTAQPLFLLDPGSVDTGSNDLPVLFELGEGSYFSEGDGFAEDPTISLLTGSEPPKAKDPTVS
In short: as §1

SPIC = target: T8, SPIC (Homo sapiens, UniProt Q8N5J4 1-248); settings: protein: recombinant; tags: N-terminal GST; dsDNA, one strand shown
T8 sequence: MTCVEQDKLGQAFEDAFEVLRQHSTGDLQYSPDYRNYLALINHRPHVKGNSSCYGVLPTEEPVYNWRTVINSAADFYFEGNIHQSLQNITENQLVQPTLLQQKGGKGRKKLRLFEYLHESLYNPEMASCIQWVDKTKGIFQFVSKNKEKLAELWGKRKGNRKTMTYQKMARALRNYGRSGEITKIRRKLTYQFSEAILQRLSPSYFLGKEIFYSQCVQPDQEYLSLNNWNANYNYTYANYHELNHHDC
In short: as §1

ELF4 = ELF4 (Homo sapiens, UniProt Q99607 1-663); settings: protein: recombinant; tags: N-terminal GST; dsDNA, one strand shown
Chain of ELF4 (Q99607 whole entry): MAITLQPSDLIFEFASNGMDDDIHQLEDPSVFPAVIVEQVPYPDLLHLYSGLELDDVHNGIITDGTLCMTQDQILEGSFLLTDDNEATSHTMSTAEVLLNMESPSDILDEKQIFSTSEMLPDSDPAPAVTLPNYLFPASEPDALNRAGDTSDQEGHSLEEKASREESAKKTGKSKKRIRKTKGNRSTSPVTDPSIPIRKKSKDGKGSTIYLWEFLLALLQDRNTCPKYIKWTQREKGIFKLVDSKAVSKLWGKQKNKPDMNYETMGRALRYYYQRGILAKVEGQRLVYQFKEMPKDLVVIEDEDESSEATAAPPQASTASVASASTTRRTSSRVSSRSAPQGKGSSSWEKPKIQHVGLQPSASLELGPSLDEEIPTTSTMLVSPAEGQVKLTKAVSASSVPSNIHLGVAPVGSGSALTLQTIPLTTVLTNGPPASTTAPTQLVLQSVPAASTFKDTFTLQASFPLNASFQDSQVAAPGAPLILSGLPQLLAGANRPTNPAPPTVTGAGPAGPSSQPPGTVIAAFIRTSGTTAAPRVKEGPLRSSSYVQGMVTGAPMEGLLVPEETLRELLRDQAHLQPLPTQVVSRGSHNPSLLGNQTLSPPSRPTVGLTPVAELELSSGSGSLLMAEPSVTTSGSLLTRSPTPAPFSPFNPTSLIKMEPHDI
In short: as §1

ELK4 = target: T9, ELK4 (Homo sapiens, UniProt P28324-2 1-405); settings: protein: recombinant; tags: N-terminal GST; dsDNA, one strand shown
T9 sequence: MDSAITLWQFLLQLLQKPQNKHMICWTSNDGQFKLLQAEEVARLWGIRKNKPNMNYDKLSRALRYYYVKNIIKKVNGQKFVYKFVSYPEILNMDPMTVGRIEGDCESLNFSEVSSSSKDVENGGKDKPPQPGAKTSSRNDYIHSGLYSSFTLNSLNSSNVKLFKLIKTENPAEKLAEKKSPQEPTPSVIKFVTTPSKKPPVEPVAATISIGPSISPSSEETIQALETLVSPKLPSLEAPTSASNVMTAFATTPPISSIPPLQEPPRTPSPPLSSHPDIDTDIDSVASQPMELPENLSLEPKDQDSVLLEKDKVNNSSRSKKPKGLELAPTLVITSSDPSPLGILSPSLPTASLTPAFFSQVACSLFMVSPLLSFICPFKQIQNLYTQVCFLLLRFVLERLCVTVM
In short: as §1

ETV2 = target: T10, ETV2 (Homo sapiens, UniProt O00321 1-342); settings: protein: recombinant; tags: N-terminal GST; dsDNA, one strand shown
T10 sequence: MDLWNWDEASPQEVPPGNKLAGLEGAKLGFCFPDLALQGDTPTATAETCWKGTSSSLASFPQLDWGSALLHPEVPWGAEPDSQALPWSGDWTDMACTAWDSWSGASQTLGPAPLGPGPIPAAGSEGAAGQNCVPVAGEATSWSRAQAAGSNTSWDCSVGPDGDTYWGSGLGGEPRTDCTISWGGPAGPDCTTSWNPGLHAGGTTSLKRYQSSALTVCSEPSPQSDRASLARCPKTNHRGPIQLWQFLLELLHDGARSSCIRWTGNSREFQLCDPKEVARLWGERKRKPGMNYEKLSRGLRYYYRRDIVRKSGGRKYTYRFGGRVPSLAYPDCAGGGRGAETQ
In short: as §1

ELF3 = target: T11, ELF3 (Homo sapiens, UniProt P78545 1-371); settings: protein: recombinant; tags: N-terminal GST; dsDNA, one strand shown
T11 sequence: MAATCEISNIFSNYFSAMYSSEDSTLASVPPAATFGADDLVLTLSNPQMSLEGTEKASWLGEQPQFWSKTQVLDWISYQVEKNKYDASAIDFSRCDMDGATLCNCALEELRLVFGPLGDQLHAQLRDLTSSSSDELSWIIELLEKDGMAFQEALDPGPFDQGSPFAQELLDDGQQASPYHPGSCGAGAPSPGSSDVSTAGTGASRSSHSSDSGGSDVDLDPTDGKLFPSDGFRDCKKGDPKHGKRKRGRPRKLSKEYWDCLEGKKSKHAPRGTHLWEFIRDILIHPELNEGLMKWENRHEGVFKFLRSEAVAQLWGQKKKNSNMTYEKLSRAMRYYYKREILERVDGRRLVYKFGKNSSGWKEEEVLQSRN
In short: as §1

ETV1 = ETV1 (Homo sapiens, UniProt P50549 1-477); settings: protein: recombinant; tags: N-terminal GST; dsDNA, one strand shown
Chain of ETV1 (P50549 whole entry): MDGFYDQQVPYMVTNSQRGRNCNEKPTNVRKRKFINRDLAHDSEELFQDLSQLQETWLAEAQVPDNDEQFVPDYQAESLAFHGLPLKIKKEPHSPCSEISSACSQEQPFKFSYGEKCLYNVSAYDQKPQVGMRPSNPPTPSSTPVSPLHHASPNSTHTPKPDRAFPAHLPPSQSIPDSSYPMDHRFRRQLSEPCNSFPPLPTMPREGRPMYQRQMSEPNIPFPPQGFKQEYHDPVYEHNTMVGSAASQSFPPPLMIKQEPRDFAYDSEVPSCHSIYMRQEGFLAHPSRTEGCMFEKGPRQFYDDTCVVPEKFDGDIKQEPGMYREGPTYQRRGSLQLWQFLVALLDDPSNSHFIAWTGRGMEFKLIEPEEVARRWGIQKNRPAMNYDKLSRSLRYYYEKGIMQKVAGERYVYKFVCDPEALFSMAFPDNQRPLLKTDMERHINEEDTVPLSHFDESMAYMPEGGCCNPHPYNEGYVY
In short: as §1

CATGAA
binding signal (FLI1): 1.08 fold enrichment (6-mer frequency, TF over GST control)
binding signal (ELK1): 1.16 fold enrichment (6-mer frequency, TF over GST control)
binding signal (GABPA): 1.03 fold enrichment (6-mer frequency, TF over GST control)
binding signal (ERG): 1.07 fold enrichment (6-mer frequency, TF over GST control)
binding signal (ELF1): 1.06 fold enrichment (6-mer frequency, TF over GST control)
binding signal (EHF): 1.15 fold enrichment (6-mer frequency, TF over GST control)
binding signal (SPI1): 1.04 fold enrichment (6-mer frequency, TF over GST control)
binding signal (ELK3): 1.11 fold enrichment (6-mer frequency, TF over GST control)
binding signal (FEV): 1.03 fold enrichment (6-mer frequency, TF over GST control)
binding signal (ETV5): 1.07 fold enrichment (6-mer frequency, TF over GST control)
binding signal (HSF1): 1.05 fold enrichment (6-mer frequency, TF over GST control)
binding signal (SPIC): 1.16 fold enrichment (6-mer frequency, TF over GST control)
binding signal (ELF4): 1.1 fold enrichment (6-mer frequency, TF over GST control)
binding signal (ELK4): 1.11 fold enrichment (6-mer frequency, TF over GST control)
binding signal (ETV2): 1.06 fold enrichment (6-mer frequency, TF over GST control)
binding signal (ELF3): 1.15 fold enrichment (6-mer frequency, TF over GST control)
binding signal (ETV1): 1.08 fold enrichment (6-mer frequency, TF over GST control)

Reference: article PMC7862700, “An all-to-all approach to the identification of sequence-specific readers for epigenetic DNA modifications on cytosine”
